From PubChem BioAssay
Compounds with a hit are over-represented: about 7.5% of the library has one in this group of screens.
SMN2 splice enh: increases expression of the SMN2 splice variant; AID 1458; Potency, µM (series often up to 46.1 µM), for the others: at the top dose activity change, positive = activation, most hits filed as activators; 2.8% of 210,000 active; HEK293 SMN2-luciferase splicing reporter, luminescence, 30-36 h; note: % of control where 0% means no effect; nearly all actives have a fitted effect of over 55% in size
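HEK293 cells carry an SMN2 […]–luciferase reporter in which exon 7 inclusion puts luciferase in frame. Cells were plated 10-12 h before compound addition, then incubated 30-36 h at 37C. ONE-Glo luminescence was read; sodium butyrate at 4.5 mM final served as control.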
Luc counter: blocks Kinase-Glo luciferase, a counter-screen artifact; Kinase-Glo luciferase, ATP luminescence, 8 min; Q27757; 0.28% of 200,000 active; Potency, µM (doses to about 38.3 µM), for the others: at the top dose activity change, negative = inhibition, most hits filed as inhibitors; note: % is set by controls: 0 for no effect and ±100 for the full control effect; nearly all actives have a fitted effect of over 60% in size
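Compound is pinned into ATP-containing buffer (10 uM ATP, imidazole pH 7.2, 7 mM MgCl2). Kinase-Glo luciferase reagent is then added. Light output is recorded following an 8-min room-temperature incubation.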
ELG1 genotoxic: induces genotoxicity in HEK293T cells with luciferase-tagged ELG1; Potency, µM (highest dose often 46 µM), for the others: top-dose activity change, positive = activation, hits mostly activators; HEK293T ELG1-luciferase reporter, luminescence, 16 h; 1.3% of 330,000 active; note: % of control where 0% means no effect; nearly all actives have a fitted effect of over 60% in size
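After overnight (16 hr) compound treatment at 37 °C, ELG1-luciferase HEK293T cells were lysed with ONE-Glo; luminescence quantified 30 min later at room temperature.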
Rab9 prom act: activators of Rab9 promoter. Huh7 Rab9 promoter-luciferase reporter, luminescence, 24 h. Potency, µM (doses to about 9.22 µM), without a hit: at the highest dose activation, negative = inhibition, usual class: activators. 2.8% of 320,000 active. AID 485297; note: % of control where 0% means no effect; nearly all actives have a fitted effect of over 60% in size
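Huh7 cells stably carrying Rab9 promoter–luciferase reporter, plated 1500 cells/well, compound added after 2 h and incubated 24 h at 37 °C; luciferase luminescence then read after 10 min with detection reagent.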
NPC1 prom act: activates the NPC1 promoter; Potency, µM (series often up to 9.22 µM), without a hit: at the top dose activation, most hits filed as activators; Huh7 NPC1 promoter luciferase reporter, 24 h; 2.4% of 320,000 active; note: % of control where 0% means no effect; nearly all actives have a fitted effect of over 60% in size
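Huh7 reporter cells (NPC1 promoter driving luciferase) are dosed with compound for 24 h at 37 °C, 5% CO2; luciferase detection reagent is then added and luminescence measured after 10 min at ambient temperature.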
FLuc modulator: inhibits or activates purified firefly luciferase, miR-21 counter-screen; purified FLuc, Km substrates, luminescence inhibition; Potency, µM (series often up to 57.5 µM), for inactives: at the highest dose activity change, negative = inhibition, usual class: inhibitors; P08659; 6.9% of 360,000 active;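 note: plate controls were vehicle for no effect and reference inhibitor for full effect; nearly all actives have a fitted effect of over 55% in size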
Target sequence (P08659 whole entry, looked up): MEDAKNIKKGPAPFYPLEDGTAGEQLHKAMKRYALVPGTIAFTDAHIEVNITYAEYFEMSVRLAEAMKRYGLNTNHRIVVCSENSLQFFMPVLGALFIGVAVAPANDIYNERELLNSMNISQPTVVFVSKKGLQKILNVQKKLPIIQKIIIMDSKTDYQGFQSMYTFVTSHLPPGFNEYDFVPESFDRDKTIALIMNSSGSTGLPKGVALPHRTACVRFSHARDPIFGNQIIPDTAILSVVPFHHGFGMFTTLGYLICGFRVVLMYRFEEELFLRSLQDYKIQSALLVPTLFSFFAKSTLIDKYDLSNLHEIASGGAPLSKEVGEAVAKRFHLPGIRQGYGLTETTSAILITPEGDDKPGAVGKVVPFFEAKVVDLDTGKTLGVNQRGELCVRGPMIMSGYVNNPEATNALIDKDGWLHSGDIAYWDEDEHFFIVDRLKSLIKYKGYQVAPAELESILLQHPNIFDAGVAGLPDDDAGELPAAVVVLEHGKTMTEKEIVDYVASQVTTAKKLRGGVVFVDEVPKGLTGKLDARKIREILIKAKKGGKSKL
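Purified P. pyralis luciferase, 10 nM final, with Km-level 10 uM D-luciferin and 10 uM ATP in 50 mM Tris acetate pH 7.5, 10 mM Mg acetate, 0.01% Tween-20, 0.05% BSA; 6-point qHTS titration about 60 µM downward; luminescence read.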
Starred values were filed as active, the others as inactive; ? = inconclusive; . = no result shown; [ ] = another dose, or the depositor's remark. Calls come from the whole dose curve; as a rule, active = well fitted curve in the direction sought with a large enough effect; inconclusive = small, poorly fitted or top-dose-only effect, or another doubt; inactive = no such curve, though single readings can be large; an effect the other way counts as inactive or inconclusive. Potency is the fitted concentration of half-maximal effect.

SMILES	SMN2 splice enh	Luc counter	ELG1 genotoxic	Rab9 prom act	NPC1 prom act	FLuc modulator
Cc1ccc(-n2sc3ccccc3c2=O)cc1	?	-13%	?	?	?	4.8µM*
CCOc1cc(/C=N/NC(=O)c2cccs2)ccc1OC(=O)N1CCOCC1	6%	5%	10%	13%	14%	?
Cc1ccc2nc(NC(=O)c3cccn(Cc4ccc(Cl)cc4)c3=O)sc2c1	.	.	.	.	.	0%
O=C(O)c1cccc([As]=[As]c2cccc(C(=O)O)c2)c1 (stereo unspecified)	-11%[9.22 µM]	-1%[7.66 µM]	.	.	.	.
CCCOc1ccc(C(=O)Nc2ccc(-c3cc4ccccc4oc3=O)c(C)c2)cc1	-63%	.	.	.	.	1.7µM*
C/C(=N\NC(=O)c1ccccc1Cl)c1c(O)n(C2CCCCC2)c(=O)[nH]c1=O	.	.	0%	-1%	1%	-2%
Clc1cccc(/C=N\Nc2nccs2)c1	25%	0%	21µM*	?	?	13µM*
N[C@H](Cc1ccc2oc3cc(=O)c4ccccc4c-3nc2c1)C(=O)O	1%[9.22 µM]	-4%[7.66 µM]	.	.	.	.
CCc1ccc(N2C(=O)NC(=O)/C(=C\c3cccn3CCOc3ccc(C(C)C)cc3)C2=O)cc1	-65%	-2%	10µM*	?	-11%	-1%
CCN(CCO)c1ccc(N=Cc2c(O)n(C)c(=S)[nH]c2=O)cc1	.	.	13%	?	?	1.7µM*
COc1ccc(-c2nc(NC(=O)Cn3c(=O)oc4ccccc43)sc2C)cc1	-33%	2%	-9%	2%	2%	1%
